The values that follow come from PubChem BioAssay (NCATS).

Test [1] in a line: qHTS profiling of the MIPE4 collection as inhibitors of Plasmodium falciparum (3D7) proliferation (AID 743344).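 Further: scaled between DMSO vehicle wells and 0.29 µM artemisinin as full inhibition.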 As to conditions: P. falciparum 3D7 in erythrocytes, SYBR Green DNA fluorescence, 72 h; at 28.5 µM unless noted. The essentials: (§1)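 Erythrocytes infected with P. falciparum (0.3% parasitemia, 2.5% hematocrit) incubated with compounds 72 h at 37 C, 5% CO2. Lysis with saponin/Triton buffer containing SYBR Green I, overnight at room temperature in the dark; DNA fluorescence (485/535 nm) normalised to 0.29 uM artemisinin and DMSO.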

Test [2] in a line: qHTS profiling of the MIPE4 collection as inhibitors of Plasmodium falciparum (DD2) proliferation (AID 743345). As to conditions: P. falciparum Dd2 in erythrocytes, SYBR Green DNA, 72 h; at 28.5 µM unless noted. In a few lines: as §1
Background: In qHTS, concentration-response curves come from the screen itself.

Test [3] in a line: qHTS profiling of the MIPE4 collection as inhibitors of Plasmodium falciparum (DD2) proliferation (Rep 2) (AID 743346). As to conditions: P. falciparum Dd2 in erythrocytes, SYBR Green DNA, 72 h; at 28.5 µM unless noted. The essentials:
as §1

The nature of test [4]: High-throughput drug toxicity screening in the BPDCN cell line Cal-1 (AID 1224825). As to conditions: Cal-1 BPDCN cell viability, qHTS; at 45.8 µM (top of the series) unless noted. The essentials: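 Exponentially growing Cal-1 cells, 500 per well in phenol red-free RPMI with 10% FBS, were exposed to compounds for 48 h at 37 °C, 5% CO2. Viability was read by CellTiter-Glo luminescence and normalised to DMSO (100%) and 9.2 uM bortezomib (0%).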

Test [5] is described as follows: qHTS profiling for inhibitors of Plasmodium falciparum (DD2) proliferation (AID 743323). As to conditions: lower = more inhibition; at 28.7 µM (top of the series). The essentials:
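Parasite proliferation measured via DNA-dye fluorescence, as uninfected erythrocytes lack DNA. Cultures at 0.3% parasitemia and 2.5% hematocrit incubated 72 h with compound; signal scaled between vehicle and 0.29 uM artemisinin wells.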

A short description of test [6]: qHTS profiling for inhibitors of Plasmodium falciparum (HB3) proliferation (AID 743324).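 Further: 100% = DMSO vehicle wells and 0% = artemisinin-treated control wells.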 As to conditions: Plasmodium falciparum HB3 blood-stage proliferation; at 28.7 µM (top of the series). In a few lines: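 P. falciparum HB3 grown in erythrocytes (0.3% parasitemia, 2.5% hematocrit final) with compound for 72 h at 37 C, 5% CO2. Parasite DNA detected by SYBR Green after saponin/triton lysis overnight; normalized to 0.29 uM artemisinin and DMSO.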

The nature of test [7]: qHTS profiling of the MIPE4 collection as inhibitors of Plasmodium falciparum (HB3) proliferation (AID 743347).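 Further: plate controls were DMSO vehicle wells for no effect and artemisinin wells for full effect.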 As to conditions: P. falciparum HB3 in erythrocytes, SYBR Green DNA, 72 h; at 28.5 µM unless noted. In a few lines: as §1
The nature of test [8]: qHTS profiling for inhibitors of Plasmodium falciparum (3D7) proliferation (AID 743322).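 Further: infected erythrocytes exposed to compound for 72 h before lysis; 100% = DMSO vehicle wells and 0% = 0.29 µM artemisinin.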 As to conditions: P. falciparum 3D7 proliferation; at 28.7 µM (top of the series). The essentials:
as §1

The molecule `CCC1=C[C@@H]2CN(C1)Cc1c([nH]c3ccccc13)[C@@](C(=O)OC)(c1cc3c(cc1OC)N(C)[C@@H]1[C@@](O)(C(=O)OC)[C@H](OC(C)=O)[C@]4(CC)C=CCN5CC[C@]31[C@@H]54)C2` yielded a parasite growth, % of DMSO control in test [1] of 5.09%. For the same molecule, the parasite growth remaining, % of DMSO control (lower = more inhibition) in test [2] is 7.41%. Further, in test [3], the parasite growth, % of control (lower = inhibition) came to 20.6%. In test [4], the viability (% of control) amounted to 14.5%.
In the case of `CCN(CC)CCCCNc1ncc2cc(-c3cc(OC)cc(OC)c3)c(NC(=O)NC(C)(C)C)nc2n1`, the activity, percent of control in test [5] was 1.21%. Also, the remaining proliferation (% of control), lower = more inhibition in test [6] amounted to 0.178%. The molecule also returned a parasite growth, % of DMSO control in test [1] of 5.7%. In addition, the parasite growth remaining, % of DMSO control (lower = more inhibition) in test [2] stood at 9.87%. In test [3], the parasite growth, % of control (lower = inhibition) was found to be 8%. The molecule further showed a growth, % of control in test [7] of 5.53%. Besides, the viability (% of control) in test [4] is 1.79%.
Take `Nc1ccccc1NC(=O)c1ccc(CNC(=O)OCc2cccnc2)cc1`: in test [5], the activity, percent of control was 92.8%. Moreover, in test [1], the parasite growth, % of DMSO control is 25.3%. The parasite growth remaining, % of DMSO control (lower = more inhibition) in test [2] is 31.3%. This molecule also displayed a growth, % of control in test [7] of 7.7%. The viability (% of control) in test [4] was 5.69%.
Consider `Nc1nc(NCCNc2ncc(-n3ccnc3)c(-c3ccc(Cl)cc3Cl)n2)ccc1[N+](=O)[O-]`, for which the parasite growth, % of DMSO control in test [1] came to 16.9%. In test [2], the parasite growth remaining, % of DMSO control (lower = more inhibition) worked out at 80%. The parasite growth, % of control (lower = inhibition) in test [3] is 44.4%. Besides, the growth, % of control in test [7] amounted to 4.45%. The viability (% of control) in test [4] was found to be 4.88%.
In the case of `COc1cc2c(Oc3ccc(-c4cnc(Nc5ccc(F)cc5)n(C)c4=O)cc3F)ccnc2cc1OCCCN1CCOCC1`, in test [8], the remaining parasite growth % (stronger effect = lower value) was -2.59%. The activity, percent of control in test [5] was -0.143%. The remaining proliferation (% of control), lower = more inhibition in test [6] is -1.33%. The molecule also yielded a parasite growth, % of DMSO control in test [1] of 6.28%. Moreover, the parasite growth remaining, % of DMSO control (lower = more inhibition) in test [2] was 6.26%. In test [7], the growth, % of control turned out to be 9.39%. Moreover, the viability (% of control) in test [4] worked out at 0.783%.
In test [1], `CCN(CC)CCNC(=O)c1ccc2nc(-c3ccccc3)c(-c3ccc(CN4CCC(n5c(=O)[nH]c6ccccc65)CC4)cc3)nc2c1` came in with a parasite growth, % of DMSO control of 4.56%. Further, the parasite growth remaining, % of DMSO control (lower = more inhibition) in test [2] was 5.78%. Also, the parasite growth, % of control (lower = inhibition) in test [3] was 19.4%. Moreover, the growth, % of control in test [7] stood at 8.22%. In addition, in test [4], the viability (% of control) worked out at 0.965%.
`OCc1ccc(-c2ccc(-c3ccc(CO)s3)o2)s1` displayed a parasite growth, % of DMSO control in test [1] of 78.4%. For the same molecule, the parasite growth remaining, % of DMSO control (lower = more inhibition) in test [2] worked out at 79.5%. In addition, the parasite growth, % of control (lower = inhibition) in test [3] is 47.9%. Besides, the viability (% of control) in test [4] amounted to 1.47%.
`O=C(O)Cn1nnc(-c2cc(N3CCC(Oc4cc(F)ccc4Br)CC3)no2)n1` yielded a parasite growth, % of DMSO control in test [1] of 86%. Further, the parasite growth remaining, % of DMSO control (lower = more inhibition) in test [2] is 127%. Moreover, in test [3], the parasite growth, % of control (lower = inhibition) came out at 83.7%. In test [7], the growth, % of control was found to be 95.6%. The viability (% of control) in test [4] was 114%.
For `COc1ccc(-n2nc(C(N)=O)c3c2C(=O)N(c2ccc(N4CCCCC4=O)cc2)CC3)cc1` the same measures were 53.4%, 82.6%, 61.9%, 83.4% and 104%.
As for `C[C@@H](Oc1cc(-c2cnn(C3CCNCC3)c2)cnc1N)c1c(Cl)ccc(F)c1Cl`, the activity, percent of control in test [5] was 1.46%. Further, in test [1], the parasite growth, % of DMSO control amounted to 5.26%. For the same molecule, the parasite growth remaining, % of DMSO control (lower = more inhibition) in test [2] was determined as 5.84%. The parasite growth, % of control (lower = inhibition) in test [3] was found to be 10.7%. Moreover, the growth, % of control in test [7] was determined as 2.36%. For the same molecule, in test [4], the viability (% of control) came to 3.63%.
With `CN1CCN(c2cc(C(=O)Nc3ccc4c(c3)-c3c(c(C(N)=O)nn3-c3ccc(F)cc3)CC4)c(Cl)cn2)CC1`, in test [5], the activity, percent of control is 0.473%. Besides, in test [6], the remaining proliferation (% of control), lower = more inhibition is -0.224%. Further, the parasite growth, % of DMSO control in test [1] amounted to 4.93%. For the same molecule, the parasite growth remaining, % of DMSO control (lower = more inhibition) in test [2] is 7.41%. In test [3], the parasite growth, % of control (lower = inhibition) came to 16.2%. In test [7], the growth, % of control turned out to be 3.51%. Besides, the viability (% of control) in test [4] was determined as 3.02%.
As for `CC(C)(O)CCc1ccc(OCc2cc(-c3cccc(OC(F)F)c3)c3ncccc3c2)cc1`, the activity, percent of control in test [5] was 37.1%. Further, in test [6], the remaining proliferation (% of control), lower = more inhibition is 15.5%. Moreover, the parasite growth, % of DMSO control in test [1] was determined as 111%. Further, the parasite growth remaining, % of DMSO control (lower = more inhibition) in test [2] turned out to be 93%. In test [3], the parasite growth, % of control (lower = inhibition) is 102%. The same molecule yielded a growth, % of control in test [7] of 102%. Further, the viability (% of control) in test [4] is 75.3%.
Consider `CC(C)c1cc(-c2n[nH]c(=O)n2-c2ccc3c(ccn3C)c2)c(O)cc1O`, for which the parasite growth, % of DMSO control in test [1] was 5.55%. In test [2], the parasite growth remaining, % of DMSO control (lower = more inhibition) was 8.22%. Further, the parasite growth, % of control (lower = inhibition) in test [3] is 8.97%. In test [7], this molecule showed a growth, % of control of 1.94%. In addition, the viability (% of control) in test [4] came out at 10.7%.
In the case of `CC(C)c1nn(-c2c(Cl)cccc2Cl)c2nc(Cc3ccc(OCCO)cc3)[nH]c(=O)c12`, the parasite growth, % of DMSO control in test [1] came out at 20.8%. The parasite growth remaining, % of DMSO control (lower = more inhibition) in test [2] was 62%. The parasite growth, % of control (lower = inhibition) in test [3] was 27.3%. The molecule also came in with a growth, % of control in test [7] of 21.7%. The viability (% of control) in test [4] turned out to be 2.52%.
Take `CC(C)(O)c1cc2nc(-c3cnc(N)nc3)nc(N3CCOCC3)c2s1`: in test [1], the parasite growth, % of DMSO control was found to be 10.6%. In test [2], the parasite growth remaining, % of DMSO control (lower = more inhibition) stood at 10.4%. The parasite growth, % of control (lower = inhibition) in test [3] was 10%. Further, the growth, % of control in test [7] was 2.52%. In test [4], the viability (% of control) was found to be 24%.
For `CC(C)c1ccccc1Cc1cc(C(=O)Nc2ccc(S(=O)(=O)c3ccccc3C(C)(C)C)cc2)c(O)c(O)c1O`, the activity, percent of control in test [5] was determined as 2.09%. The molecule also yielded a parasite growth, % of DMSO control in test [1] of 5.18%. In addition, the parasite growth remaining, % of DMSO control (lower = more inhibition) in test [2] is 6.18%. This molecule came in with a growth, % of control in test [7] of 7.71%. Further, in test [4], the viability (% of control) worked out at 14.8%.
For the molecule `Cc1cc(C(=O)N2CCN(c3cccc(Cl)c3)CC2)n(-c2ccccc2)n1`, the parasite growth, % of DMSO control in test [1] was determined as 97.2%. Moreover, the parasite growth remaining, % of DMSO control (lower = more inhibition) in test [2] amounted to 107%. In test [3], the parasite growth, % of control (lower = inhibition) came to 98.6%. For the same molecule, the viability (% of control) in test [4] is 18.2%.
For `CCCCCN(CCC12CC3CC(CC(C3)C1)C2)C(=O)NCCCc1ccncc1`, in test [5], the activity, percent of control amounted to 32.6%. Further, in test [1], the parasite growth, % of DMSO control was 6.26%. In addition, the parasite growth remaining, % of DMSO control (lower = more inhibition) in test [2] was 11.7%. The parasite growth, % of control (lower = inhibition) in test [3] was 13.6%. Further, the viability (% of control) in test [4] came out at 94.4%.
In test [1], `COc1cc(-c2nn(C3CCC(N4CCN(C(C)=O)CC4)CC3)c3ncnc(N)c23)ccc1NC(=O)c1cc2ccccc2n1C` (stereo unspecified) yielded a parasite growth, % of DMSO control of 5.39%. Further, the parasite growth remaining, % of DMSO control (lower = more inhibition) in test [2] was 12.1%. Further, the parasite growth, % of control (lower = inhibition) in test [3] came out at 20.7%. For the same molecule, the growth, % of control in test [7] was 7.32%. Further, the viability (% of control) in test [4] stood at 9.55%.
